Source: PubChem BioAssay AID492954 (National Center for Advancing Translational Sciences (NCATS), 2010)
“And” between values parts separate entries of the source, which are not always exact repeats. Equal entries are not always repeated. Inconclusive results are not listed. The source made the active and inactive calls. The call rests on the fitted dose curve.

Assay: Mouse Th17 T cell differentiation assay for inhibitors of ROR gamma transcriptional activity
Settings: mouse naive CD4 T cells Th17, IL17a-GFP flow cytometry; series mostly up to 20 µM
Excerpt: NIH Molecular Libraries Probe Production Network [MLPCN] NIH Chemical Genomics Center [NCGC] MLPCN Grant: R03 DA026211-01 Assay Provider: Dan Littman, New York University Keywords: NIH Roadmap, MLPCN, MLI, MLSMR, qHTS, NCGC, qHTS, nuclear hormone receptor, retinoic acid-related orphan receptor, ROR gamma Assay Overview: The retinoic acid-related orphan receptor (ROR) gamma is a transcription factor that has a central role in the differentiation of Th17 cells, a subset of T helper cells that secrete the inflammatory cytokines IL-17a, IL-17f, and IL-22. Th17 cells have been implicated in graft versus host disease, autoimmune disease and asthma. ROR gamma is induced in naive T helper cells in the presence of TGF-beta combined with IL-6, IL-21, or IL-23, and thereafter directs the expression of the Th17 lineage cytokines. To confirm inhibition of ROR gamma, compounds were tested in a mouse Th17 T cell differentiation assay. Th17 differentiation was tracked by expression of a GFP reporter under the control of the endogenous IL-17a promoter using flow cytometry. Compounds that block ROR gamma activity prevent expression of the IL17a-GFP reporter.
Assay Protocol Summary: Cells from lymph nodes and spleens derived from six to eight week old IL17a-GFP mice (Biocytogen LLC) were used for T cell purification. B220- cells were isolated on an autoMACS Pro with bead depletion of B220+ cells (Miltenyi). Naive CD4+ T cell were further purified as TCRb+CD8- DAPI- CD19- CD4+CD25- CD62L+CD44low/Int by cell sorting on a FACSAria (BD). Cells were cultivated in an incubator at 37 C and 5% CO2 in RPMI 1640 medium (Invitrogen) supplemented with 10% (vol/vol) heat-inactivated FBS (Hyclone), penicillin-streptomycin, 2 mM glutamine and 0.1 mM nonessential amino acids. Cells were seeded on day 0 at a density of 0.4x10^5 cells per ml in 96-well plates coated with anti-CD3e (5 ug/ml) and anti-CD28 (10 ug/ml). Cells were cultured for 4-5 days in Th17 (TGFb (0.3 ng/ml), IL6 (20 ng/ml), anti-IFN-g, and anti-IL-4) condition. At day 1, compounds dissolved in DMSO were added. GFP expression was assayed on day 4 or 5 with DAPI- and PECy7-conjugated CD4+ cells. An LSR II (BD Biosciences) and FlowJo software (Tree Star) were used for flow cytometry. Keywords: NIH Roadmap, MLPCN, MLI, MLSMR, qHTS, NCGC, qHTS, nuclear hormone receptor, retinoic acid-related orphan receptor, ROR gamma

Row | SMILES | Potency
1 | COc1cc(OC)c(C(CC(=O)N2CC(C)CC(C)C2)c2ccc3c(c2)OCO3)c(OCC#N)c1 (stereo not given) | 3 µM (active)
2 | COc1ccc(C(CC(=O)N2CCCC(C)C2)c2c(O)cc(OC)cc2OC)cc1 (stereo not given) | 5 µM (active)
3 | COc1cc(O)c(C(CC(=O)N2CCC(C)CC2)c2ccc3c(c2)OCO3)c(OC)c1 (stereo not given) | inactive
4 | COc1cc(O)c(C(CC(=O)N2CCCC(C)C2)c2ccccc2C)c(OC)c1 (stereo not given) | inactive
5 | COc1cc(O)c(C(CC(=O)N2CC(C)NC(C)C2)c2ccc3c(c2)OCO3)c(OC)c1 (stereo not given) | inactive
6 | COCOc1cc(OC)cc(OC)c1C(CC(=O)N1CC(C)CC(C)C1)c1ccc2c(c1)OCO2 (stereo not given) | 1 µM (active)
7 | COc1cc(O)c(C(CC(=O)N2C[C@H](C)C[C@H](C)C2)c2ccc3c(c2)OCO3)c(OC)c1 (stereo not given in full) | 0.4 µM (active)
8 | COc1cc(O)c(C(CC(=O)N2CCCC(C(F)(F)F)C2)c2ccc3c(c2)OCO3)c(OC)c1 (stereo not given) | 7 µM (active)
9 | COc1cc(O)c(C(CC(=O)N2CC(C)CC(C)C2)c2ccc(N(C)C)cc2)c(OC)c1 (stereo not given) | 0.4 µM (active)
10 | COc1cc(OC)c(C(CC(=O)N2CCCC(C)C2)c2ccc3c(c2)OCO3)c(OC)c1 (stereo not given) | 2 µM (active)
11 | COc1ccc(C(CC(=O)N2CCCC(C)C2)c2ccc3c(c2)OCO3)c(O)c1 (stereo not given) | inactive
12 | COc1cc(O)c(C(CC(=O)N2CC(C)CC(C)C2)c2ccc(O)cc2)c(OC)c1 (stereo not given) | 0.3 µM (active)
13 | COc1ccc(C(CC(=O)N2CC(C)CC(C)C2)c2c(O)cc(OC)cc2OC)cc1 (stereo not given) | 0.4 µM (active)
14 | COc1cc(OC)c(C(CC(=O)N2CC(C)CC(C)C2)c2ccc3c(c2)OCO3)c(OC)c1 (stereo not given) | 0.8 µM (active)
15 | COc1cc(O)c(C(CC(=O)N2CCCC(C)(C)C2)c2ccc3c(c2)OCO3)c(OC)c1 (stereo not given) | 6 µM (active)
16 | COc1cc(O)c(C(CC(=O)N2CCCC(C)C2)c2ccc(C)cc2)c(OC)c1 (stereo not given) | 4 µM (active)
17 | COc1cc(O)c(C(CC(=O)N2CC(C)OC(C)C2)c2ccc3c(c2)OCO3)c(OC)c1 (stereo not given) | 0.8 µM (active)
18 | COc1cc(O)c(C(CC(=O)N2CCCC(C)C2)c2cccs2)c(OC)c1 (stereo not given) | 6 µM (active)
19 | COc1cc(OC)c(C(CC(=O)N2CC(C)CC(C)C2)c2ccc3c(c2)OCO3)c(OCC(N)=O)c1 (stereo not given) | inactive
20 | COc1cc(O)c(C(CC(=O)N2CC(C)CC(C)C2)c2ccc3c(c2)OCCO3)c(OC)c1 (stereo not given) | 0.3 µM (active)
21 | COc1cc(O)c(C(CC(=O)N2CC(C)CC(C)C2)c2ccc3c(c2)OCO3)c(OC)c1 (stereo not given) | 500 nM (active) and 700 nM (active)
22 | COc1ccc(C(CC(=O)N2CCCC(C)C2)c2c(O)cc(OC)cc2OC)c(OC)c1 (stereo not given) | inactive
23 | COc1cc(O)c(C(CC(=O)N2CC(C)CC(C)C2)c2ccc(C)cc2)c(OC)c1 (stereo not given) | 0.5 µM (active)
24 | COc1cccc(O)c1C(CC(=O)N1CCCC(C)C1)c1ccc2c(c1)OCO2 (stereo not given) | inactive
25 | COc1cc(O)c(C(CC(=O)N2CCCC(C)C2)c2ccccc2)c(OC)c1 (stereo not given) | inactive
